Inconclusive results are not listed. Unmarked numbers belong to inactive results. The source made the active and inactive calls. The call rests on the fitted dose curve; in most records, active means well fitted curve in the direction sought with a large enough effect; inconclusive means small, poorly fitted or top-dose-only effect, or another doubt; inactive means no such curve, though single readings can be large or run the other way.
On the % scale 0 is the no-effect control and ±100 the full control effect; potency means the concentration at half of the fitted maximal effect.

This assay is described as follows: qHTS Assay for Identifying Gametocytocidal Compounds (AID 743244).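 On max response: actives lower the fluorescent signal which means gametocytes are killed.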 As to conditions: P. falciparum 3D7 stage III-V gametocytes, alamarBlue, 72 h; max response: stronger effect = lower value. The gist of the method:
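Late gametocytes (III–V), P. falciparum 3D7; 72 h drug, then 24 h alamarBlue; resazurin reduction read by fluorescence.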
Consider `Nc1ccc(CCNc2ncnc3c2ncn3C2OC(CO)C(O)C2O)cc1` (stereo not drawn), for which the max response was 12.3%.

As to `CCCCCCN(CCCCCC)C(=O)Cc1c(-c2ccc(F)cc2)[nH]c2ccccc12`, the max response is 19.7%. Same read-out and setting: under `CNc1ncnc2c1ncn2[C@H]1C[C@H](OP(=O)(O)O)[C@@H](COP(=O)(O)O)O1` stands 21.7%; under `O=c1[nH]ccc2c(O)cccc12`, 22.6%; under `N#CC(C#N)=C(N)/C(C#N)=C/c1ccc(O)cc1`, 11.4%. Regarding `C[C@H](O)C(=O)C1=Nc2c(nc(N)[nH]c2=O)NC1`, the max response is 13.3%.

On to `CCN1C(=O)C=CC1=O`, for which the max response was 14.2%.

For `O=C(O)/C=C/c1cnc[nH]1`, the max response was 8.66%. For the compound `CN1CCC2(CCN3CCc4c(oc5ccccc45)C3C2)N(C)C1=O` (stereo not drawn), the max response was 28.4%. For `CN1Cc2sccc2C(c2ccc(O)c(O)c2)C1` (stereo not drawn), the Potency was 891 nM (active). Consider `C=C1C[C@@]23CC[C@H]4[C@@](C)(CCC[C@@]4(C)C(=O)O)[C@@H]2CC[C@]1(O)C3`, for which the max response is 31.3%. Still for that read-out and setting: under `Cc1nc2n(c(=O)c1CCN1CCC(c3noc4cc(F)ccc34)CC1)CCCC2O` (stereo not drawn) stands 7.08%; under `[N-]=[N+]=Nc1ccc(C(=O)CSC[C@H](NC(=O)CC[C@H](N)C(=O)O)C(=O)NCC(=O)O)cc1`, 27%; under `N#Cc1cc2nc(O)c(O)nc2cc1[N+](=O)[O-]`, 15.6%. On the same count and under the same terms, under `NOCC(=O)O` stands -2.42%; under `c1ccc(C(NCCNC(c2ccccc2)c2ccccc2)c2ccccc2)cc1`, -2.86%; under `Cc1cc(Cn2cnc3c2C[C@@H](C(=O)O)N(C(=O)C(c2ccccc2)c2ccccc2)C3)ccc1N`, -5.22%.

As to `N[C@H](C(=O)O)[C@H]1C[C@@H]1C(=O)O`, the max response was 18.4%. Take `Nc1ncnc2c1nc(Br)n2C1OC2COP(=O)(O)O[C@@H]2C1O` (stereo partly drawn): the max response is 31.4%.

Consider `COc1cc(C(O)C(=O)O)ccc1O` (stereo not drawn), for which the max response was 20.3%. The same measure, in the same setting: under `COCc1nc2c([nH]1)c(=O)n(C)c(=O)n2CC(C)C` stands 28.7%. Same read-out and setting: under `CC(=O)NCCc1c[nH]c2ccc(O)cc12` stands 28.4%; under `N[C@@H](Cc1ccc(F)cc1)C(=O)O`, 19.5%; under `NC1CCN(O)C1=O` (stereo not drawn), 19.4%.

For the compound `NC(C(=O)N[C@@H]1C(=O)N2C(C(=O)O)=C(Cl)CS[C@H]12)c1ccccc1` (stereo partly drawn), the max response was 8.93%.

Consider `O=C1C2C=CC=CC2=NC(=S)N1CCN1CCC(=C(c2ccc(F)cc2)c2ccc(F)cc2)CC1` (stereo not drawn), for which the max response was 2.83%. Same read-out and setting: under `CSC(N)=NCCC[C@H](N)C(=O)O` stands 9.52%; under `CC1C(=O)N(C)C(=O)c2nc[nH]c21` (stereo not drawn), 38.8%.

The record behind these values is PubChem BioAssay (NCATS).
